Experiment [1] can be described thus: A549 cell viability effects, profiling panel, calcein-AM fluorescence, 48 h, basal (AID 1162). Conditions: higher = more signal.
The nature of experiment [2]: adipocyte viability effects, profiling panel, cell-based, 3T3-L1 adipocytes, calcein-AM fluorescence, 48 h, basal (AID 1163). Conditions: 3T3-L1 adipocytes viability, higher = more signal.
A short description of experiment [3]: HepG2 cell viability effects, profiling panel, calcein-AM fluorescence, 48 h, basal (AID 1164). Conditions: higher = more signal.
Experiment [4] can be described thus: MM1S cell viability effects, profiling panel, calcein-AM fluorescence, 48 h, basal (AID 1165).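 Further: viability of MM1S multiple myeloma cells under basal unstimulated conditions.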 Conditions: higher = more signal.
Experiment [5] can be described thus: basal RPMI8226 viability, no added stimulus, profiling panel, cell-based, calcein-AM fluorescence, 48 h, PK04 Diversity Set (AID 1166).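 Further: cells grown under basal conditions without added stimulus.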 Conditions: RPMI8226 myeloma viability, higher = more signal.
Experiment [6] is described as follows: basal HepG2 mitochondrial membrane potential changes, profiling panel, cell-based, JC-1 fluorescence, 24 h, 100 nL compound (AID 1167). Conditions: higher = more signal.
Experiment [7] in a line: basal 3T3-L1 adipocyte mitochondrial potential changes, profiling panel, cell-based, JC-1 fluorescence, 3T3-L1 adipocytes, 24 h, 100 nL compound (AID 1168). Conditions: JC-1 mitochondrial fluorescence, higher = more signal, called active from +8 up or from −8 down.
Experiment [8] is described as follows: basal RPMI8226 mitochondrial membrane potential changes, profiling panel, cell-based, JC-1 fluorescence, 24 h, 100 nL compound (AID 1169). Conditions: RPMI8226 myeloma, JC-1 mitochondrial potential fluorescence, higher = more signal.
Experiment [9] in a line: basal MM1S mitochondrial membrane potential changes, profiling panel, cell-based, JC-1 fluorescence, 24 h, 100 nL compound (AID 1170). Conditions: higher = more signal.
Experiment [10] can be described thus: A549 lung cancer cell viability effects, profiling panel, resazurin fluorescence, 24 h, PK04 Diversity Set (AID 1171). Conditions: higher = more signal, called active from +8 up or from −8 down.

Active and inactive are the calls of the source.
Further: test concentration not given here.

With `C=CCC(OC(C)=O)[C@@H]1[C@@H](N(Cc2cccc3ccccc23)C(=O)c2cccc3ccccc23)c2cc(OCCCO)ccc2N1C(=O)c1ccc(-c2ccccc2)cc1` (stereo not given in full), the z-score in experiment [1] is -0.545; in experiment [2], 0.511; in experiment [3], 0.571; in experiment [4], 0.425; in [5], 0.0712; in experiment [6], 1.61. For the same compound, the z-score in [7] was -0.632 (inactive); in [8], 0.72; in [9], -0.177; in [10], -0.227 (inactive).

As for `O=C1NC(=O)C2C1C=CC(C(O)c1ccco1)N2Nc1ccccn1` (stereo not given), the z-score in [1] is -0.291; in [2] it was -0.0855; in [3] it was -0.125; in experiment [4] it was -0.0456; in experiment [5], -0.529; in experiment [6], -1.33. In addition, the z-score in [7] was -0.688 (inactive); in experiment [8], 0.127; in [9] it was -0.154; in experiment [10], -0.974 (inactive).

For `C=CCC(OC(C)=O)[C@@H]1[C@@H](N(Cc2ccc(-c3ccccc3)cc2)C(=O)Cc2ccc(F)cc2)c2cc(OCCCO)ccc2N1C(=O)Cc1ccc(OC)cc1` (stereo not given in full), the z-score was 0.178 in [1]; 0.0992 in [2]; 0.833 in experiment [3]; 0.399 in [4]; -0.279 in [5]; 1.69 in [6]. For the same compound, the z-score was -1.02 (inactive) in experiment [7], -0.112 in [8], -0.362 in experiment [9] and 0.084 (inactive) in experiment [10].

On to `C=CCOC(=O)[C@H]1[C@@H]2C(=O)O[C@@H](c3ccccc3)[C@@H](c3ccccc3)N2[C@@H](c2ccc(OCCOC(=O)[C@@H]3C[C@@H]4C(=O)N[C@@H](CCCCNC(C)=O)C(=O)N4[C@@H]3c3ccc(O)cc3)cc2)[C@]12C(=O)Nc1ccc(I)cc12`, for which the z-score was -0.34 in experiment [1]; 0.522 in [2]; -0.786 in [3]; -1.6 in [4]; -0.957 in experiment [5]; -1.03 in experiment [6]. Moreover, the z-score was 2.24 (inactive) in experiment [7], -0.744 in experiment [8], -0.888 in [9] and -0.389 (inactive) in experiment [10].

For the compound `CC(C)(C)N1CC=CC23O[C@@H]4C=CCCOC(=O)C4[C@H]2C(=O)N(CCO)[C@@H]3C1=O` (stereo not given in full), the z-score in [1] is -0.708; in [2] it was -0.358; in experiment [3], -0.811; in experiment [4] it was 0.18; in experiment [5], 0.608; in experiment [6], -0.405. Besides, the z-score was -1.46 (inactive) in [7], 0.168 in [8], -0.132 in experiment [9] and -0.693 (inactive) in experiment [10].

In the case of `COc1ccc([Si](C)(C)[C@@H]2[C@@H](CC(=O)N3Cc4ccccc4C[C@H]3CO)O[C@]3(C(=O)N(Cc4cccc(N5C(=O)c6cccc7cccc5c67)c4)c4ccccc43)[C@H]2C)cc1`, the z-score in experiment [1] was -0.419; in [2], 1.11; in experiment [3] it was -0.553; in [4], -0.428; in experiment [5] it was -1.41; in [6], -0.715. Moreover, the z-score in experiment [7] was 1.14 (inactive); in [8], -0.98; in experiment [9], -1.36; in experiment [10], -1.28 (inactive).

In the case of `[N-]=[N+]=NCc1ccccc1C[C@@]1(C(=O)NCc2ccccc2)N=C(c2ccc(OCCCO)cc2)O[C@@H]1c1ccccc1N=[N+]=[N-]`, the z-score is 0.0629 in experiment [1]; -1.67 in [2]; -0.236 in experiment [3]; -2.78 in [4]; -3.5 in [5]; 0.917 in experiment [6]. Besides, the z-score in experiment [7] was 0.898 (inactive); in experiment [8] it was -1.11; in experiment [9], -1.24; in experiment [10], -0.0617 (inactive).

As to `C=C(C(=O)CC[C@@H](OC(C)=O)c1ccc(CO)o1)C(C)C`, the z-score in experiment [1] is -0.306; in experiment [2], -0.317; in [3], -0.261; in [4], -1.39; in experiment [5] it was -0.812; in experiment [6], -1.5. Also, the z-score was 0.241 (inactive) in [7], 0.544 in experiment [8], -0.591 in [9] and 0.246 (inactive) in [10].

As for `CO[C@H]1O[C@H](CO)[C@@H](OC(=O)Nc2ccccc2-c2ccccc2)[C@H](OC(=O)Nc2ccc3c(c2)OCO3)[C@H]1OC(=O)Nc1ccc2c(c1)OCO2`, the z-score in experiment [1] is 0.673; in experiment [2], -0.31; in experiment [3], -0.521; in experiment [4], -1.02; in [5], -2.75; in experiment [6], 0.844. In addition, the z-score in experiment [7] was 1.48 (inactive); in experiment [8], -1.01; in experiment [9], 0.823; in experiment [10], 0.262 (inactive).

Turning to `CN(C)C(=O)[C@@]1(CCS(=O)(=O)c2ccccc2)N=C(c2ccc(OCCCO)cc2)O[C@H]1c1ccccc1`, the z-score in experiment [1] is 0.0979; in experiment [2] it was 0.171; in [3], 0.568; in experiment [4], -0.215; in experiment [5], -2.01; in experiment [6], -0.104. Besides, the z-score was -0.268 (inactive) in experiment [7], 0.331 in experiment [8], 0.0134 in [9] and -0.124 (inactive) in [10].

As for `C=CC[C@@]1(C(=O)N2CCOCC2)N=C(c2ccc(OCCCO)cc2)O[C@@H]1c1ccccc1CN=[N+]=[N-]`, the z-score in experiment [1] is 1.42; in experiment [2] it was 0.563; in [3], 1.09; in [4], -0.909; in [5] it was -0.697; in experiment [6], 1.97. Further, the z-score in experiment [7] was -0.212 (inactive); in [8] it was -0.838; in experiment [9] it was -0.845; in [10], 0.278 (inactive).

`O=c1n(-c2ccccc2)c(=O)n2n1CC(COc1ccccc1)=C([C@H](O)CCc1ccccc1)[C@@H]2CO`: the z-score in experiment [1] was -0.0498; in [2], 0.725; in experiment [3] it was 0.787; in [4], -1.44; in [5] it was -2.34; in [6], -1.2. Further, the z-score was 0.0027 (inactive) in experiment [7], 0.0482 in [8], -1.98 in experiment [9] and -0.962 (inactive) in [10].

For the compound `CCOC(=O)C[C@H]1[C@H](OC(=O)c2cc3ccccc3oc2=O)[C@@H](NC(=O)c2ccc(-c3ccccc3)cc2)c2cc(OCCCO)ccc2N1C(=O)c1ccc2ccccc2n1`, the z-score in experiment [1] was 0.224; in experiment [2], 0.198; in experiment [3], 1.25; in [4], 0.0181; in [5], 0.624; in [6] it was 0.259. The z-score in experiment [7] is -0.023 (inactive); in experiment [8], 0.174; in [9], -0.122; in [10] it was 0.73 (inactive).

Consider `CC(c1ccccc1)C(O)C1C=CC2C(=O)N(c3ccccc3)C(=O)C2N1Nc1ccc([N+](=O)[O-])cc1` (stereo not given), for which the z-score was -0.898 in experiment [1]; -0.755 in experiment [2]; 0.204 in [3]; 0.48 in experiment [4]; -0.129 in [5]; -0.411 in experiment [6]. For the same compound, the z-score in [7] is -1 (inactive); in experiment [8] it was -1.03; in experiment [9], -1.44; in experiment [10], 1.07 (inactive).

Values taken from PubChem BioAssay.
